# Measurements: PubChem BioAssay (EPA / NIEHS)
# Calls of active or inactive are those of the source. Rule for the calls: active = hit-call score of the fitted dose curve at least 0.9, where 1 is the maximum; inactive = score below 0.9.
# What was measured:
# Settings in all cases: primary human HUVEC with PBMC; actives raise or lower the signal
# [1] = read-out: Monocyte Chemoattractant Protein-1 (MCP1), CCL2 (gene 6347); experiment: BSK_LPS_MCP1: BioMAP Diversity Plus: LPS Assay for Monocyte Chemoattractant Protein-1 (MCP1) Biomarker Activity (AID 2283081)
# Summary of the method: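 Values derive from bidirectional fitting against DMSO of ELISA-measured MCP-1 in a human primary endothelial and mononuclear cell co-culture, 24 h after chemical addition under LPS activation.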
# [2] = BSK_LPS_PGE2: BioMAP Diversity Plus: LPS Assay for Prostaglandin E2 (PGE2) Biomarker Activity (AID 2283082)
# Summary of the method: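 Endpoint derived from bidirectional curve fitting versus DMSO of ELISA-measured PGE2 in LPS-stimulated human primary vascular co-culture (HUVEC with PBMC) harvested at 24 h.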
# [3] = read-out: Tissue Factor, F3 (gene 2152); experiment: BSK_LPS_TissueFactor: BioMAP Diversity Plus: LPS Assay for Tissue Factor Biomarker Activity (AID 2283084)
# Summary of the method: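 Read-out: CD142 ELISA, 24 h. System: LPS-driven human endothelial/PBMC co-culture. Analysis: up- or down-signal fitted against DMSO.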
# [4] = read-out: Tumor necrosis factor (Homo sapiens) (UniProt P01375); experiment: BSK_LPS_TNFa: BioMAP Diversity Plus: LPS Assay for Tumour Necrosis Factor alpha (TNFa) Biomarker Activity (AID 2283085)
# Summary of the method: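 Primary human vascular co-culture of HUVEC and PBMC; TNFa ELISA 24 h after treatment, analysed as increase or decrease relative to DMSO control.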
# [5] = read-out: Vascular cell adhesion molecule 1 (VCAM1), VCAM1 (gene 7412); experiment: BSK_LPS_VCAM1: BioMAP Diversity Plus: LPS Assay for Vascular cell adhesion molecule 1 (VCAM1) Biomarker Activity (AID 2283086)
# Summary of the method: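 Primary human vascular co-culture (umbilical vein endothelium plus PBMC) stimulated with LPS received chemical; 24 h later VCAM-1 was read by ELISA. Overt cytotoxicity was assessed by sulforhodamine B staining of parallel cultures at the same time point.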
# CD38, CD38 (gene 952) = experiment: BSK_SAg_CD38: BioMAP Diversity Plus: SAg Assay for CD38 Biomarker Activity (AID 2283087)
# Summary of the method: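 Fluorescence ELISA of cell-surface CD38 served as the read-out, with either increase or decrease fitted against DMSO controls. Cells were a human umbilical vein endothelium plus PBMC co-culture under SEB/TSST-1 stimulation, measured 24 h after dosing.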
# CD40, CD40 (gene 958) = experiment: BSK_SAg_CD40: BioMAP Diversity Plus: SAg Assay for CD40 Biomarker Activity (AID 2283088)
# Summary of the method: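 Endpoint derived by fitting increases or decreases versus DMSO controls. CD40 is detected by fluorescence ELISA in a human vascular co-culture of endothelium and PBMC at 24 h.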
# CD69, CD69 (gene 969) = experiment: BSK_SAg_CD69: BioMAP Diversity Plus: SAg Assay for CD69 Biomarker Activity (AID 2283089);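 for AC50: cell surface CD69 protein quantified by ELISA with fluorescence detection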
# Summary of the method: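 ELISA, fluorescence read-out: CD69 on human umbilical vein endothelial cell + PBMC co-culture, 24 h post-dosing. Gain or loss of signal fitted bidirectionally against DMSO baseline.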
# [6] = read-out: Monocyte Chemoattractant Protein-1 (MCP1), CCL2 (gene 6347); experiment: BSK_SAg_MCP1: BioMAP Diversity Plus: SAg Assay for Monocyte Chemoattractant Protein-1 (MCP1) Biomarker Activity (AID 2283090)
# Summary of the method: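 MCP-1 levels in the endothelial–PBMC SAg co-culture were quantified by ELISA at 24 h post-dosing; both increases and decreases versus DMSO scored. Cytotoxicity monitored by SRB total protein in parallel cultures.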
# Tumor necrosis factor (Homo sapiens), sequence (P01375 whole entry, looked up): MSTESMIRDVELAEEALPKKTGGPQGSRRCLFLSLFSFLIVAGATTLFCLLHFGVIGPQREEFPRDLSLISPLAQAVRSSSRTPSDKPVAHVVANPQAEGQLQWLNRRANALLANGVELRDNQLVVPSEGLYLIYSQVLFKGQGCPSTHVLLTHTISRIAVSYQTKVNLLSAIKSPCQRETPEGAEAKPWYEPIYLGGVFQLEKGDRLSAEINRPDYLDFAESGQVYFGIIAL
Compound,outcome [1],outcome [2],outcome [3],AC50 [4],AC50 [5],"AC50 (CD38, CD38 (gene 952))","AC50 (CD40, CD40 (gene 958))","AC50 (CD69, CD69 (gene 969))",outcome [6],outcome [5],"outcome (CD40, CD40 (gene 958))","outcome (CD69, CD69 (gene 969))",AC50 [6],"outcome (CD38, CD38 (gene 952))",outcome [4]
COc1cc2c(c(OC)c1OC)-c1ccc(OC)c(=O)cc1[C@@H](NC(C)=O)CC2,inactive,inactive,inactive,2390 nM (active),431 nM (active),148 nM (active),218 nM (active),505 nM (active),inactive,–,–,–,–,–,–
C[C@]12C=CC(=O)C=C1CC[C@H]1[C@@H]3C[C@@H](O)[C@](O)(C(=O)CO)[C@@]3(C)C[C@H](O)[C@@]12F,inactive,inactive,inactive,557 nM (active),–,–,–,–,–,inactive,inactive,inactive,5080 nM (active),–,–
Cc1nc(-c2ccccn2)ncc1C(=O)Nn1cc(C)c2cc(F)ccc21,inactive,inactive,inactive,–,–,–,–,–,inactive,inactive,inactive,inactive,–,inactive,–
COS(C)(=O)=O,inactive,inactive,inactive,–,–,–,–,–,inactive,inactive,inactive,–,–,–,–
CCCCN1C(=O)[C@@H]([C@H](O)C2CCCCC2)NC(=O)C12CCN(Cc1ccc(Oc3ccc(C(=O)O)cc3)cc1)CC2,inactive,inactive,inactive,–,–,–,–,–,inactive,inactive,inactive,inactive,–,inactive,–
NC(=O)NN=Cc1ccc([N+](=O)[O-])o1,inactive,inactive,inactive,–,12400 nM (active),–,–,–,inactive,–,inactive,–,–,–,inactive
FC(F)=C(F)C(F)(F)C(F)(F)C(F)(F)C(F)(F)C(F)(F)C(F)(F)F,inactive,inactive,inactive,–,–,–,–,–,inactive,inactive,inactive,–,–,inactive,–
Cn1cc[nH]c1=S,inactive,inactive,inactive,–,–,–,–,–,inactive,inactive,inactive,–,–,–,inactive
CCCCCOC(C)=O,inactive,inactive,inactive,–,–,–,–,–,inactive,inactive,inactive,inactive,–,inactive,–
Cn1c(=O)c2[nH]cnc2n(C)c1=O,inactive,inactive,inactive,–,–,–,–,–,inactive,inactive,inactive,–,–,–,inactive
OC[C@H]1O[C@@H]2O[C@H]3[C@H](O)[C@@H](O)[C@@H](O[C@H]4[C@H](O)[C@@H](O)[C@@H](O[C@H]5[C@H](O)[C@@H](O)[C@@H](O[C@H]6[C@H](O)[C@@H](O)[C@@H](O[C@H]7[C@H](O)[C@@H](O)[C@@H](O[C@H]1[C@H](O)[C@H]2O)O[C@@H]7CO)O[C@@H]6CO)O[C@@H]5CO)O[C@@H]4CO)O[C@@H]3CO,inactive,inactive,inactive,–,–,–,–,–,inactive,inactive,inactive,inactive,–,–,inactive
CC1(C)C(=O)N(Cl)C(=O)N1Cl,inactive,inactive,inactive,–,–,–,–,–,inactive,inactive,inactive,–,–,inactive,–
O=S(=O)(O)CCC(F)(F)C(F)(F)C(F)(F)C(F)(F)C(F)(F)C(F)(F)F,inactive,inactive,inactive,–,–,–,–,–,inactive,inactive,inactive,inactive,–,–,inactive
CCCCCCCCN(C)C,inactive,inactive,inactive,–,–,–,–,–,inactive,inactive,inactive,–,–,inactive,–
